Compound activity as filed in PubChem BioAssay.
GC-B act – GC-B (human) receptor activation | HEK293-GC-B cells, CNP EC30, cGMP TR-FRET; 0% at EC30 CNP, 100% saturating CNP | activation, % at 10 µM | 370,000 compounds, 0.11% hits | AID 1920062;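 active means activation at 10 µM reaching about 35% in either raw or pattern-adjusted values, limit read from the data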
CaV13 ICDI inh – Disruptors of the CACNA1D IQ motif to Ca2+-dependent inactivation inhibitor domain association, primary screening, Förster resonance energy transfer in intact living …. HEK cells, CFP/YFP FRET ICDI-IQ, plate reader, 10 min; percent FRET-ratio fall versus neutral wells. inhibition, % at 12.3 µM. 340,000 compounds, 0.098% hits. AID 743397;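 active means mean replicate inhibition of at least 30% and at least 1% of replicates passing that level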;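 further: 0% = median of the neutral control wells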
Rin1-Abl PPI inh – blocks binding of human Rin1 to Abl. P00519+Q13671. TR-FRET Rin1/Abl binding, biochemical. inhibition, % at 7.35 µM. 360,000 compounds, 0.4% hits. AID 588664; in the data active means inhibition above about 5%, passing the limit was not always enough
GC-A act – GC-A (human) enzyme activation; HEK293 GC-A cells, cGMP TR-FRET, EC30 ANP; 0% at EC30 ANP, 100% saturating ANP; P16066; activation, % at 10 µM; AID 1671463; 370,000 compounds, 0.14% hits; in the data active means activation above about 40%
Target sequence (P16066 whole entry, looked up): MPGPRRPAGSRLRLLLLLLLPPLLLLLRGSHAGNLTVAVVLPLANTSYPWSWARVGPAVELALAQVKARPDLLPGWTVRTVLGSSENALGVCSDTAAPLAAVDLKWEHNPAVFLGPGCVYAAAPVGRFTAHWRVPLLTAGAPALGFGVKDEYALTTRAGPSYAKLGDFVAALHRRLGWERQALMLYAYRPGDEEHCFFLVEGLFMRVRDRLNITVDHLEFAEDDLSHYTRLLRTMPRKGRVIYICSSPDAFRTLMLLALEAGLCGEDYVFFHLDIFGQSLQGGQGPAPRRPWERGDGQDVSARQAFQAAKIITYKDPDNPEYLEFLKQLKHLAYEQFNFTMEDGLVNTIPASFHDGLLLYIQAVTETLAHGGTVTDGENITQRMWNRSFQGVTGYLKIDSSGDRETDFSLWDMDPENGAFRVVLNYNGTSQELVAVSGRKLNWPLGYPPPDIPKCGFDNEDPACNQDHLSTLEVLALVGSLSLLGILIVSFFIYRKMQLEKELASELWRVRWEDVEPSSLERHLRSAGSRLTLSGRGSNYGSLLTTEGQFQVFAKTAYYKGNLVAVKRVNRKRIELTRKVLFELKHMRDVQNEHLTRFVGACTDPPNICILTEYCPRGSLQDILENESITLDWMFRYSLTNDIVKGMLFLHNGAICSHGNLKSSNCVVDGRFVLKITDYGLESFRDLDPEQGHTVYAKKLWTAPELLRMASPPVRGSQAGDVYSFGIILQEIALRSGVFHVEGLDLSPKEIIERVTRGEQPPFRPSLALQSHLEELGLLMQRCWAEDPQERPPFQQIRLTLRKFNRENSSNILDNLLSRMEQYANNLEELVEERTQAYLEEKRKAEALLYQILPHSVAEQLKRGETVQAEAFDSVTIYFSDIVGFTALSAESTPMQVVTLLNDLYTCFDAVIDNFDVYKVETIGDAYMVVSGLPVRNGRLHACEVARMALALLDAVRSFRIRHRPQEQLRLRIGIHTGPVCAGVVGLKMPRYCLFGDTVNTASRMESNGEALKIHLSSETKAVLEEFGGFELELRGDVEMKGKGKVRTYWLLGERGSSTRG
Rin1-Abl confirm – confirmation of inhibitors of human Rin1-Abl interaction | shares compounds with Rin1-Abl PPI inh | TR-FRET Rin1-Abl binding, purified proteins | inhibition, % at 7.35 µM | 1,300 compounds, 49% hits
GFP quencher – counter-screen for Rin1-Abl inhibitors: GFP fluorescence quenchers; AID 602125; shares compounds with Rin1-Abl PPI inh; inhibitors/quenchers counterscreen; 1,300 compounds, 8.5% hits; inhibition, % at 6.75 µM;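 further: ABL1-eGFP fusion protein alone without its partner RIN1-SBP; 0% = protein with vehicle and 100% = wells lacking protein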
* = called active by the depositor; · = no result given. The list is not random: actives were taken first. Their share in the collection is about 0.67%. Unless noted, no stated cut-off is given here; in the data, active means inhibition above about 6.5%; inactive means the rest.

SMILES | GC-B act | CaV13 ICDI inh | Rin1-Abl PPI inh | GC-A act | Rin1-Abl confirm | GFP quencher
C=CCNc1nc(Nc2ccc([N+](=O)[O-])cc2)nc(N2CCCC2)n1 | 0 | -4 | 3 | 5 | · | ·
Cc1ccc(-c2nnc(SCC(=O)Nc3nccs3)n2N)cc1 | 1 | -4 | 8.0* | 1 | 9.9* | 0
Cc1[nH]n(-c2ccccc2)c(=O)c1C(c1cccc([N+](=O)[O-])c1)c1c(C)[nH]n(-c2ccccc2)c1=O | 3 | -5 | 9.1* | 1 | 0 | -1
C=CCC12C=C(OC)C(=O)C(C1=O)C(c1ccc(OC)cc1)C2C (stereo not drawn) | -7 | · | · | 0 | · | ·
CCOC(=O)N1CCN(CCC(=O)Nc2ccc(Br)cc2)CC1 | 5 | -5 | 0 | 2 | · | ·
CC(C)Nc1ncnc2c1ncn2[C@H]1CN(Cc2ccc(Cl)cc2)C[C@@H](CO)O1 | 0 | -7 | 6 | -2 | · | ·
CN1C(=O)c2cc(NC(=O)Nc3ccccc3)ccc2OC[C@H]2O[C@@H](CC(=O)Nc3cc(F)ccc3F)CC[C@@H]21 | -2 | · | · | 2 | · | ·
CC(C)C(=O)N[C@H]1[C@H](O)CCC[C@]12C(=O)N(Cc1ccccc1)c1ccccc12 | -8 | · | · | -2 | · | ·
C/C(=N/Nc1ccc(C(=O)O)cc1)c1ccc(O)c(O)c1O | -2 | -6 | 29* | -4 | 32* | 8.4*
COc1ccc(C(=O)C2CCCN(Cc3cccn3-c3nccs3)C2)cc1OC (stereo not drawn) | 1 | -7 | 6.0* | -2 | -3 | -1
CSc1ncc(CN2CCC(C(=O)Nc3cccc(-c4cscn4)c3)CC2)cn1 | -2 | · | 1 | 1 | · | ·
CC(C)c1ccc(OC[C@@H](O)CN2CCC(C(O)(c3ccccc3)c3ccccc3)CC2)cc1 | -4 | · | · | -6 | · | ·
COc1ccc(COC(=O)C2=C(C)NC(=O)NC2c2cccc(OC)c2OC)cc1 (stereo not drawn) | -1 | -20 | 7.2* | -2 | 3 | 0
CCc1nccn1CC(=O)c1ccc(O)c(O)c1 | -3 | · | · | 1 | · | ·
CN(CC#Cc1ccccc1)C(N)=NC(=O)/C=C/c1ccccc1 | 1 | · | · | -11 | · | ·
O=C(O)c1cccc(Nc2nc(-c3cc4ccccc4oc3=O)cs2)c1 | 5 | 77* | 2 | 5 | · | ·
OC[C@@H]1CN(Cc2ccc(Cl)cc2)C[C@H](n2cnc3c(NC4CCC4)ncnc32)O1 | -4 | -12 | 12* | 2 | 9.4* | -1
CN(/N=C/c1ccc(O)cc1O)c1ncc(C(F)(F)F)cc1Cl | -3 | -2 | 8.6* | -4 | 0 | 0
Cc1ccc(Cl)cc1N1C(=O)CC(C)(C)CC1=O | 3 | -4 | 7.2* | 5 | -3 | 1
COc1ccc(-c2noc(N3CCC(C(=O)Nc4ccc(F)cc4)CC3)n2)cc1 | -1 | -10 | -1 | -3 | · | ·
Cc1ccc(C2=NC(=O)/C(=C/c3cc(O)c(O)c(Br)c3)S2)cc1 | -12 | -3 | 8.5* | -21 | 15* | 41*
COc1cccc(CN(C)C(=O)C2CSC3(C)CCC(=O)N23)c1OC (stereo not drawn) | 0 | -14 | 0 | -1 | · | ·
COC(=O)C1CN(Cc2cn(Cc3ccc(Cl)cc3)nn2)CCS(=O)(=O)N1Cc1ccc(Cl)cc1 (stereo not drawn) | -15 | · | · | -11 | · | ·
CN(Cc1ccc(F)cc1)C(=O)c1ccc(NS(=O)(=O)c2ccccc2)cc1 | -3 | -6 | 9.5* | 1 | 1 | 0
CN1C(=O)c2cc(NC(=O)Cc3cccs3)ccc2OC[C@@H]2O[C@@H](CC(=O)N[C@H]3CCN(Cc4ccccc4)C3)CC[C@@H]21 | 5 | · | · | 7 | · | ·
O=c1cc(CO)oc(CN2CCCC2)c1O | 1 | · | 27* | 2 | 3 | 0
COCCCNC(=O)C[C@H]1C[C@@]2(C(=O)OC)C(=C[C@H](COCc3ccccc3)O[C@@H]2C)N(Cc2cccc3ccccc23)C1=O | 4 | · | · | 1 | · | ·
CC(=O)NC(c1ccc(C)cc1)c1cc([N+](=O)[O-])c2cccnc2c1O (stereo not drawn) | -2 | -4 | 6 | -2 | · | ·
